HSF-1 act – increases HSF-1 driven luciferase reporter signal | NIH3T3-HGL HSF-1 luciferase reporter, MG132, 8 h; 100% = twice DMSO control signal | activation, % at 9 µM | 300,000 tested, 1.7% active | AID 504408;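 active = mean replicate activation of at least 50% with a set share of replicates each reaching 50%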;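 also: 0% = median of the neutral control wells and 100% = twice that signal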
AHR activator – human AHR activation; activation, % at 5 µM; AID 2796; AHR-responsive luciferase reporter cells, luminescence; 320,000 tested, 2.5% active; P35869; in the data active = activation above about 47%;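 also: 0% = vehicle wells and 100% = reference agonist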
Target sequence (P35869 whole entry, looked up): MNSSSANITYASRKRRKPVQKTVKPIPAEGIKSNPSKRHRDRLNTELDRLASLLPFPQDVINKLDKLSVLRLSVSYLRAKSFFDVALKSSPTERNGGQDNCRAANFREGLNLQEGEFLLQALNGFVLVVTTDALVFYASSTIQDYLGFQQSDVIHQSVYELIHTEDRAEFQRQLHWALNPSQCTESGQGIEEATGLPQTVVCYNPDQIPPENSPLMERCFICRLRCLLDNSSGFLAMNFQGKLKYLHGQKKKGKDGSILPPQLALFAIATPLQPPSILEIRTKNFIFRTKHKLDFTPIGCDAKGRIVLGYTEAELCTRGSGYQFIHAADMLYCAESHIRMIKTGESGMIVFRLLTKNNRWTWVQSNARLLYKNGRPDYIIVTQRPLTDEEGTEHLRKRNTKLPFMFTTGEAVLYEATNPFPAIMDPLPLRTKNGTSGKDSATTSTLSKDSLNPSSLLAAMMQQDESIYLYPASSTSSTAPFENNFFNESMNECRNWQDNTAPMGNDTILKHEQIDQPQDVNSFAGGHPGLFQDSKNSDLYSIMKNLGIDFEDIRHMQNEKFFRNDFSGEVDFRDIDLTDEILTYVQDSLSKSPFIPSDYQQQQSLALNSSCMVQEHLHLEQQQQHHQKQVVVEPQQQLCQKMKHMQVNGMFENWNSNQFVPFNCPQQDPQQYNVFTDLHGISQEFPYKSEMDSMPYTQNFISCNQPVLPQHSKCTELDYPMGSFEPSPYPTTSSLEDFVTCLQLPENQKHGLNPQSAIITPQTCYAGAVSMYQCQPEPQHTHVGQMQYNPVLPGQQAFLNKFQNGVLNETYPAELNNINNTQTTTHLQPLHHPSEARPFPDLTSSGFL
HSF1 inhib – HSF1 inhibition | NIH3T3-HGL HSE-luciferase, MG132-induced, luminescence 8 h; active compounds read low | activity change, negative = inhibition, % at 7.5 µM (by protocol) | 300,000 tested, 0.77% active | AID 2098;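 active = more than half of replicate wells show activity change below -50%, luminescence cut by over half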;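 also: luciferase reports HSF-1 transcriptional activity via heat shock element; 0% = median of DMSO wells and -100% = zero luminescence signal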
GAA850 FXN act – activators of GAA850 frataxin (FXN) promoter; HEK293 lucGAA850 FXN promoter luciferase reporter, 24 h; percent of 10 µM SAHA response; activation, % at 6 µM; 360,000 tested, 0.56% active; AID 540364;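 active = activation above the average of all compounds screened plus 3 SD, cutoff fixed separately per campaign, cut at about 7.5% in these data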;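 also: 0% = DMSO wells and 100% = 10 µM SAHA wells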
DAX1 inh – inhibits human nuclear receptor DAX1; P51843; HEK293 Gal4-DAX1 luciferase reporter, luminescence; inhibition, % at 6.75 µM; 340,000 tested, 0.99% active; AID 504766;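 active = inhibition above the mean over all tested compounds plus 3 SD, cut at about 4.2% in these data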;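 also: 0% = DAX1-transfected cells with DMSO and 100% = empty-vector control cells with DMSO; inhibition shows as a rise in luminescence from relieved DAX1 repression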
The depositor's hits bear a star; . = not tested or not shown. An excerpt weighted towards active compounds, which were near 5.4% of everything screened.

SMILES | HSF-1 act | AHR activator | HSF1 inhib | GAA850 FXN act | DAX1 inh
Nn1c(COc2ccccc2F)nnc1SCC(=O)NC1CC1 | 10 | 0 | 0 | 3 | 2
Cc1c(OCC(=O)NCCCn2ccnc2)ccc2c3c(c(=O)oc12)CCCC3 | 57* | -6 | 30 | -1 | 0
CC1(C)CC(=O)C=C(c2ccc(F)nc2)C1 | . | 1 | . | 2 | 0
N#CCCN(Cc1cccs1)C(=O)Nc1ccccc1 | 0 | -3 | 4 | 1 | 1
Cc1nc(C(F)(F)F)ccc1C(=O)Nc1ccccc1F | 9 | -6 | -3 | 3 | 0
Cc1ccc(S(=O)(=O)Nc2c(O)ccc3ccccc23)cc1 | 12 | 54* | -3 | -1 | .
Cc1ccc(S(=O)(=O)NCCC(=O)OCC(=O)NC(=O)c2cccn2C)cc1 | -20 | 5 | -3 | 3 | 4
C/C=C/C=C/C(=O)Nc1nccs1 | 36 | 5 | 20 | 1 | 4
O=C(CSc1nnc2c(n1)[nH]c1ccc(F)cc12)Nc1ccccc1F | 0 | 3 | 0 | 4 | -1
O=c1[nH]c2ccc(NCc3ccc(OCc4ccccc4Cl)cc3)cc2[nH]1 | 35 | . | 17 | 2 | 0
O=C(NC1=C(Nc2ccc(Cl)cc2)C(=O)c2ccccc2C1=O)c1ccccc1 | 13 | 69* | 9 | -5 | 0
O=C(/C=C/c1ccc(F)cc1)NCC1(c2ccccc2)CCOCC1 | 6 | 7 | 11 | -2 | 0
COC(=O)Nc1nnc(/C=C/c2ccc(OC)cc2)s1 | 40 | 55* | 10 | 5 | 2
NCC(c1ccccc1Cl)c1c[nH]c2ccccc12 (centres undefined) | 10 | 57* | 0 | 0 | 2
COCCn1nnnc1C(c1ccccc1OC)N1CCN(c2ccccc2)CC1 (centres undefined) | 1 | 67* | 1 | 0 | 2
COc1cc(-c2nc3ccc(C)cn3c2NCc2ccccc2)ccc1SC1CCCCC1 | -6 | 10 | -4 | 1 | 0
O=c1c2ccccc2nc2ccc(NCc3cccs3)nn12 | 40 | 19 | 16 | 6 | 4.7*
O=C(CCc1ccccc1)Nc1ccccc1[N+](=O)[O-] | 20 | -4 | 12 | 4 | 3
Cc1ccc(-c2cc(-c3ccc(C)cc3O)[nH]n2)cc1 | 71* | 68* | 52 | 2 | 5.1*
O=C(O)c1c(Cl)cccc1Cl | . | -3 | . | 1 | 1
Cn1nnnc1SCC(=O)N1CCN(C(=O)c2ccco2)CC1 | -2 | 1 | 0 | 1 | 4.3*
Nc1c(Cl)ncnc1N/N=C/c1cccnc1 | 30 | 34 | 1 | 1 | 5.0*
CCN(CC)CCn1c(=N)n(CC(=O)c2ccc(Br)s2)c2ccccc21 | 6 | 70* | 4 | -1 | .
CCOC(=O)Cc1csc(NC(=O)NC2(C(F)(F)F)Oc3cc(Cl)c(Cl)cc3O2)n1 | -66 | 2 | -57* | 7 | 0
O=C(Nc1ccccc1)c1ccc2ccccc2n1 | 20 | 43 | 18 | 3 | 5.6*
SMILES | HSF-1 act | AHR activator | HSF1 inhib | GAA850 FXN act | DAX1 inh
CN=c1sc(C(=O)Nc2ccccc2)c(C)n1C | -11 | 72* | -3 | -1 | -1
COc1ccc(-c2cc(C(=O)O)c(C)o2)cc1OC | -66 | -6 | -61* | 1 | -3
Cc1ccccc1-c1cc2nc(Nc3ccc(F)cc3)n(C)c(=O)c2s1 | . | . | . | -8 | .
COc1ccccc1N1CCN(C(=O)CN2C(=O)c3ccccc3S2(=O)=O)CC1 | 8 | 4 | -5 | 0 | -1
O=C(Nc1cccc(C(F)(F)F)c1)C1CC(=O)N(Cc2ccco2)C1 (centres undefined) | . | . | . | 0 | 3
CCN(CC)C(=O)N1c2ccccc2CC(N(CC)CC)c2ccccc21 (centres undefined) | -10 | 1 | 2 | -1 | -2
O=C1CN(C(=O)COC(=O)CCS(=O)(=O)c2ccccc2Cl)c2ccccc2N1 | . | 3 | . | -1 | 0
Cc1ccc(CSc2cc(C)[nH]c(=O)n2)cc1 | 18 | 2 | -1 | 2 | 1
C[C@H]1CN([C@@H](C)CO)C(=O)CCCn2nncc2CO[C@H]1CN(C)C(=O)NC1CCCCC1 | . | . | . | -2 | 5.1*
CCn1c(SCC(=O)Nc2cccc(C)n2)nc2c1c(=O)n(C)c(=O)n2C | -8 | 1 | -2 | 4 | 0
CC(=O)Nc1cc(C)ns1 | . | . | . | 0 | 4.3*
Cc1ccc(C(=O)NC(C)CCc2ccccc2)cc1[N+](=O)[O-] (centres undefined) | 18 | 1 | 2 | -1 | -1
CN(C)Cc1ccccc1CNC(=O)c1ccc(Cl)c(S(=O)(=O)NC2CC2)c1 | . | . | . | 0 | 2
CSc1ccc(/C=C(\NC(=O)c2ccccc2)C(=O)NCCN2CCOCC2)cc1 | -9 | 1 | 4 | 0 | 5.2*
O=C(Nc1ccc2c(c1)OCO2)c1c(F)c(F)c(F)c(F)c1F | 13 | 10 | 4 | -1 | 0
Cc1ccn2c(C(=O)N/N=C\c3ccccc3[N+](=O)[O-])c(C)nc2c1 | 78* | 5 | 38 | -1 | 1
C=CCc1ccccc1OCC(O)CN1CCN(CCN2C(=O)c3cccc4cccc(c34)C2=O)CC1 (centres undefined) | 61* | -3 | 44 | -4 | -1
Cc1ccc2nc(C)cc(N/N=C/c3cccc(O)c3)c2c1 | 0 | 13 | 5 | 1 | -2
O=C(Nc1ccccc1N1CCOCC1)c1ccccc1NS(=O)(=O)c1ccc(F)cc1 | 23 | 2 | -3 | 0 | -1
CCOc1ccc(-c2nnc3ccc(SCC(=O)Nc4nc5ccccc5s4)nn23)cc1 | 2 | 73* | 1 | -2 | 0
COc1cccc(C2CC(c3ccccc3)n3ncnc3N2)c1 (centres undefined) | -82 | 1 | -77* | -1 | 2
CCCc1nc2ccc(NC(=O)c3cccs3)cc2c(=O)n1Cc1ccccc1Cl | 61* | 1 | 19 | 0 | -1
Oc1oc(-c2ccccc2)nc1C=NCc1ccncc1 | -12 | 70* | 0 | -1 | 2
COCCCNC(=O)c1ccc(CN2CCc3ccccc3C2)cc1 | 16 | 0 | -4 | 0 | 21*
Cc1ccc(C=NNc2ccc([N+](=O)[O-])cn2)cc1 | . | . | . | 2 | 4.8*
N=c1c(C(=O)NCCc2ccccc2)cc2c(=O)n3ccccc3nc2n1Cc1ccco1 | 75* | 3 | 46 | -2 | -1

Screening data: PubChem BioAssay, several laboratories
